Where “and” joins values, the source holds several entries; their conditions need not be identical. Identical values can stand only once. Inconclusive results are not listed. More than one record can exist for a structure, and the calls need not agree. Calls of active or inactive are those of the source. How the source made its calls: active means hit-call score of the fitted dose curve at least 0.9, where 1 is the maximum; inconclusive means response in the unintended direction; inactive means score below 0.9.
How the values were obtained:
[1] = target: human Matrix Metalloproteinase-9 (MMP9), MMP9 (gene 4318) (UniProt P14780); assay: NVS_ENZ_hMMP9: NovaScreen (NVS) Enzymatic Assay for human Matrix Metalloproteinase-9 (MMP9) (AID 2283190);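 further: cell-free recombinant MMP9 protease activity read by fluorescent substrate signal; active means inhibition seen as loss of fluorescence signal versus DMSO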
In short: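 Cell-free fluorescence-intensity enzyme activity assay using extracted protein, read 1 h after dosing. Loss of signal versus DMSO baseline indicates inhibition; primary screen in duplicate at 25 uM, actives followed up in concentration series.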

[2] = target: human Phosphodiesterase 4A1 (PDE4A1), PDE4A (gene 5141) (UniProt P27815); assay: NVS_ENZ_hPDE4A1: NovaScreen (NVS) Enzymatic Assay for human Phosphodiesterase 4A1 (PDE4A1) (AID 2283191)
In short: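 Cell-free recombinant human PDE4A1 with fluorescent substrate; product separated by electrophoretic mobility shift, 1 h. Screened at 25 uM, then up to 50 uM in concentration-response; loss of signal fitted against DMSO.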

[3] = target: Tyrosine-protein phosphatase non-receptor type 14 (Homo sapiens) (UniProt Q15678); assay: NVS_ENZ_hPTPN14: NovaScreen (NVS) Enzymatic Assay for human Protein Tyrosine Phosphatase Non-receptor Type 14 (PTPN14) (AID 2283206)
In short: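 Cell-free recombinant human PTPN14 with fluorescent substrate, read 0.5 h after dosing by fluorescence and electrophoretic mobility shift separating substrate from product. Primary screen at 25 uM in duplicate; hits run to 50 uM maximum; loss of signal versus DMSO.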

[4] = target: human p21 Activated Kinase 4 (PAK4), PAK4 (gene 10298) (UniProt O96013); assay: NVS_ENZ_hPAK4: NovaScreen (NVS) Enzymatic Assay for human p21 Activated Kinase 4 (PAK4) (AID 2283189)
In short: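 Cell-free recombinant human PAK4 activity assay; fluorescent substrate and product separated by electrophoretic mobility shift, read 1 h after dosing. Initially tested in duplicate at 25 uM, relative to DMSO baseline.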

[5] = target: human Phosphodiesterase 5 (PDE5), PDE5A (gene 8654) (UniProt O76074); assay: NVS_ENZ_hPDE5: NovaScreen (NVS) Enzymatic Assay for human Phosphodiesterase 5 (PDE5) (AID 2283194)
In short: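 Recombinant human PDE5 with specific substrate, read 1 h after dosing by fluorescence with electrophoretic mobility-shift separation of substrate and product. Initial single-concentration duplicate screen at 25 uM, actives followed in concentration series; loss of activity versus DMSO.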

[6] = target: human Phosphodiesterase 10 (PDE10), PDE10A (gene 10846) (UniProt Q9Y233); assay: NVS_ENZ_hPDE10: NovaScreen (NVS) Enzymatic Assay for human Phosphodiesterase 10 (PDE10) (AID 2283195)
In short: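 Fluorescence/mobility-shift readout of PDE10A enzyme activity, taken 1 h post-dosing. Primary screen in duplicate at 25 uM; actives (e.g. ≥30% inhibition) retested as singleton concentration-response, top concentration 50 uM.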

[7] = target: human Phosphoinositide 3-kinase alpha (PI3Ka), PIK3CA (gene 5290) (UniProt P42336); assay: NVS_ENZ_hPI3Ka: NovaScreen (NVS) Enzymatic Assay for human Phosphoinositide 3-kinase alpha (PI3Ka) (AID 2283196)
In short: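 Enzyme activity as fluorescence after mobility-shift separation of substrate and product, 1 h reaction, recombinant human PI3Kα; concentration-response to 50 uM max for chemicals passing a 25 uM duplicate screen.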

[8] = target: PPP2CA (gene 5515) (UniProt P67775); assay: NVS_ENZ_hPPP2CA: NovaScreen (NVS) Enzymatic Assay for human Protein Phosphatase 2 Aatalytic subunit Alpha (PPP2CA) (AID 2283199)
In short: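 Recombinant human PPP2CA with fluorescent substrate; product separated from substrate by electrophoretic mobility shift, read 1.33 h after dosing. Duplicate single-point at 25 uM, then singleton concentration-response up to 50 uM; loss of signal versus DMSO.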

[9] = target: Serine/threonine-protein phosphatase PP1-alpha catalytic subunit (Homo sapiens) (UniProt P62136); assay: NVS_ENZ_hPPP1CA: NovaScreen (NVS) Enzymatic Assay for human Protein Phosphatase 1 Aatalytic subunit Alpha (PPP1CA) (AID 2283200)
In short: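 Recombinant enzyme activity read by fluorescence with electrophoretic mobility shift separating substrate from product, 1.33 h after dosing; loss of signal vs DMSO baseline. Primary screen in duplicate at 25 uM; actives retested in concentration-response up to 50 uM.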

[10] = target: human Protein Tyrosine Phosphatase Non-receptor Type 1 (PTPN1), PTPN1 (gene 5770) (UniProt P18031); assay: NVS_ENZ_hPTPN1: NovaScreen (NVS) Enzymatic Assay for human Protein Tyrosine Phosphatase Non-receptor Type 1 (PTPN1) (AID 2283201)
In short: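 Cell-free fluorogenic-substrate activity assay on recombinant enzyme, read 1.33 h after dosing by fluorescence and electrophoretic mobility shift; loss of signal vs DMSO baseline. Primary screen in duplicate at 25 uM, hits then run in concentration-response up to 50 uM.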

[11] = target: Tyrosine-protein phosphatase non-receptor type 11 (Homo sapiens) (UniProt Q06124); assay: NVS_ENZ_hPTPN11: NovaScreen (NVS) Enzymatic Assay for human Protein Tyrosine Phosphatase Non-receptor Type 11 (PTPN11) (AID 2283202)
In short: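 Recombinant human PTPN11 activity on a fluorescent substrate, with substrate/product separated by electrophoretic mobility shift; read 0.5 h after dosing, loss of signal vs DMSO. Duplicate 25 uM screen, then concentration-response up to 50 uM.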

[12] = target: human Phosphatase and Tensin Homolog (PTEN), PTEN (gene 5728) (UniProt P60484); assay: NVS_ENZ_hPTEN: NovaScreen (NVS) Enzymatic Assay for human Phosphatase and Tensin Homolog (PTEN) (AID 2283203)
In short: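 Cell-free recombinant human PTEN with fluorescent substrate; product separated by electrophoretic mobility shift and read by fluorescence 1 h after dosing. Primary screen in duplicate at 25 uM, actives followed in concentration series versus DMSO.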

[13] = target: Tyrosine-protein phosphatase non-receptor type 12 (Homo sapiens) (UniProt Q05209); assay: NVS_ENZ_hPTPN12: NovaScreen (NVS) Enzymatic Assay for human Protein Tyrosine Phosphatase Non-receptor Type 12 (PTPN12) (AID 2283204)
In short: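 Single-concentration duplicates (25 uM) preceded singleton concentration-response up to 50 uM for chemicals passing threshold. Cell-free recombinant PTPN12 activity was read 1.33 h after dosing via fluorescence after mobility-shift separation; loss of signal versus DMSO.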

[14] = target: Tyrosine-protein phosphatase non-receptor type 13 (Homo sapiens) (UniProt Q12923); assay: NVS_ENZ_hPTPN13: NovaScreen (NVS) Enzymatic Assay for human Protein Tyrosine Phosphatase Non-receptor Type 13 (PTPN13) (AID 2283205)
In short: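 Cell-free assay of recombinant human PTPN13 with a fluorescent substrate, product separated by electrophoretic mobility shift and read 0.5 h after dosing. Primary screen at 25 uM in duplicate, then concentration-response up to 50 uM. Loss of signal fitted against DMSO.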

[15] = target: human Protein Tyrosine Phosphatase Non-receptor Type 2 (PTPN2), PTPN2 (gene 5771) (UniProt P17706); assay: NVS_ENZ_hPTPN2: NovaScreen (NVS) Enzymatic Assay for human Protein Tyrosine Phosphatase Non-receptor Type 2 (PTPN2) (AID 2283207)
In short: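 Cell-free recombinant enzyme with fluorescent substrate, product separated by electrophoretic mobility shift; read 1 h after dosing. Primary screen single concentration (25 uM) in duplicate; actives followed in concentration series; loss of signal versus DMSO.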

[16] = target: human Protein Tyrosine Phosphatase Non-receptor Type 4 (PTPN4), PTPN4 (gene 5775) (UniProt P29074); assay: NVS_ENZ_hPTPN4: NovaScreen (NVS) Enzymatic Assay for human Protein Tyrosine Phosphatase Non-receptor Type 4 (PTPN4) (AID 2283208)
In short: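 Cell-free assay of PTPN4 expressed in Sf9 cells, using a fluorescent substrate with product separated by mobility shift; read 1.33 h after dosing. Single-point screen at 25 uM, then concentration-response up to 50 uM. Loss of signal relative to DMSO.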

[17] = target: human Matrix Metalloproteinase-3 (MMP3), MMP3 (gene 4314) (UniProt P08254); assay: NVS_ENZ_hMMP3: NovaScreen (NVS) Enzymatic Assay for human Matrix Metalloproteinase-3 (MMP3) (AID 2283185)
In short: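 Cell-free recombinant human MMP3 activity, fluorescence intensity read 1 h after dosing. Primary screen duplicate at 25 uM, actives retested in concentration series; loss of signal vs DMSO baseline.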

human Matrix Metalloproteinase-3 (MMP3), MMP3 (gene 4314), sequence (P08254 whole entry, looked up): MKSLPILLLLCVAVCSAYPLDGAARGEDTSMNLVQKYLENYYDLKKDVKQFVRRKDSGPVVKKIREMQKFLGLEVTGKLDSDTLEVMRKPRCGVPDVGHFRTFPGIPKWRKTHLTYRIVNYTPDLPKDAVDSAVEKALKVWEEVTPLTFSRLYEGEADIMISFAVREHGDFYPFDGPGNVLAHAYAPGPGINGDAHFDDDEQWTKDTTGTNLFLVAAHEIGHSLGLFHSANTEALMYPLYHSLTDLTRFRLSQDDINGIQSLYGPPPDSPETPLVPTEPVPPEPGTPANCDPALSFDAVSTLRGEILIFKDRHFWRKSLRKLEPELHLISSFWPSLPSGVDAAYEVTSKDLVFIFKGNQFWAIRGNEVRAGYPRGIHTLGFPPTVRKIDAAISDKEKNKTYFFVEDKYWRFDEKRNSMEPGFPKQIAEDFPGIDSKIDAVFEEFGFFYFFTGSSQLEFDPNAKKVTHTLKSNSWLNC
human Protein Tyrosine Phosphatase Non-receptor Type 4 (PTPN4), PTPN4 (gene 5775), sequence (P29074 whole entry, looked up): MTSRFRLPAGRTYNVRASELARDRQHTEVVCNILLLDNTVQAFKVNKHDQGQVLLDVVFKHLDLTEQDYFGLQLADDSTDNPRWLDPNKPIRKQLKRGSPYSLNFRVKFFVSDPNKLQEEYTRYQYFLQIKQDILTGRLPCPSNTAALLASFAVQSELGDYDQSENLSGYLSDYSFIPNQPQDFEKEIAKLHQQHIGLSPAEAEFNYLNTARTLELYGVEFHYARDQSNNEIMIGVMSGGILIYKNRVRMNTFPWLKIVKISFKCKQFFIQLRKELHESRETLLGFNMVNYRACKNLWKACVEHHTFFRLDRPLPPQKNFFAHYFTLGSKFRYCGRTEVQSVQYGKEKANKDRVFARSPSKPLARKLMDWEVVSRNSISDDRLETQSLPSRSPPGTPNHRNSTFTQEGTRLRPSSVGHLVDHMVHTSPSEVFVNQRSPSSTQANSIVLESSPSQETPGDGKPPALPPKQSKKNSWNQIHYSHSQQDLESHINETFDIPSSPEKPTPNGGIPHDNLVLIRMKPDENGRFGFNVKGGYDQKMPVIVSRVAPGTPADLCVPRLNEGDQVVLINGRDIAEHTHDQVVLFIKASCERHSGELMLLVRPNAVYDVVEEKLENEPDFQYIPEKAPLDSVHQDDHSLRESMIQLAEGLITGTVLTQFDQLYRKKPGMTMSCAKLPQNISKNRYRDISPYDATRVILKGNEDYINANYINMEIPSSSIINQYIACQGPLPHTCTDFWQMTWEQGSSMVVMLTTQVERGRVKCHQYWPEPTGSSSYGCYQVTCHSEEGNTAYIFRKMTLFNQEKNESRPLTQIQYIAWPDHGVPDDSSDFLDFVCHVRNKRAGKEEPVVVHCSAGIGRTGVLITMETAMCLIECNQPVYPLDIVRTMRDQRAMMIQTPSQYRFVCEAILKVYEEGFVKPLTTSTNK
human Phosphatase and Tensin Homolog (PTEN), PTEN (gene 5728), sequence (P60484 whole entry, looked up): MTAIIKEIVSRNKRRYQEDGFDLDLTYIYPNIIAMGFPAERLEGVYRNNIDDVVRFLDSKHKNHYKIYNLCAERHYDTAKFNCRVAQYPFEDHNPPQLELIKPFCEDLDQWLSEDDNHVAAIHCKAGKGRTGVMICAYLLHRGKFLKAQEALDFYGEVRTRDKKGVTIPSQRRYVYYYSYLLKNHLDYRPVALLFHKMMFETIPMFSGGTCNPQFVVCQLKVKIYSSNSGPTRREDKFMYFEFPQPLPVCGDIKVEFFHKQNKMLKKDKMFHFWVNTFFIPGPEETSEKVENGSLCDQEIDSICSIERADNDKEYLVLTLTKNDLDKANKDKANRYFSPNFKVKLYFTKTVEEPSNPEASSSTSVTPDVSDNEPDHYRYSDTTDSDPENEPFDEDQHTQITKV
human Phosphoinositide 3-kinase alpha (PI3Ka), PIK3CA (gene 5290), sequence (P42336 whole entry, looked up): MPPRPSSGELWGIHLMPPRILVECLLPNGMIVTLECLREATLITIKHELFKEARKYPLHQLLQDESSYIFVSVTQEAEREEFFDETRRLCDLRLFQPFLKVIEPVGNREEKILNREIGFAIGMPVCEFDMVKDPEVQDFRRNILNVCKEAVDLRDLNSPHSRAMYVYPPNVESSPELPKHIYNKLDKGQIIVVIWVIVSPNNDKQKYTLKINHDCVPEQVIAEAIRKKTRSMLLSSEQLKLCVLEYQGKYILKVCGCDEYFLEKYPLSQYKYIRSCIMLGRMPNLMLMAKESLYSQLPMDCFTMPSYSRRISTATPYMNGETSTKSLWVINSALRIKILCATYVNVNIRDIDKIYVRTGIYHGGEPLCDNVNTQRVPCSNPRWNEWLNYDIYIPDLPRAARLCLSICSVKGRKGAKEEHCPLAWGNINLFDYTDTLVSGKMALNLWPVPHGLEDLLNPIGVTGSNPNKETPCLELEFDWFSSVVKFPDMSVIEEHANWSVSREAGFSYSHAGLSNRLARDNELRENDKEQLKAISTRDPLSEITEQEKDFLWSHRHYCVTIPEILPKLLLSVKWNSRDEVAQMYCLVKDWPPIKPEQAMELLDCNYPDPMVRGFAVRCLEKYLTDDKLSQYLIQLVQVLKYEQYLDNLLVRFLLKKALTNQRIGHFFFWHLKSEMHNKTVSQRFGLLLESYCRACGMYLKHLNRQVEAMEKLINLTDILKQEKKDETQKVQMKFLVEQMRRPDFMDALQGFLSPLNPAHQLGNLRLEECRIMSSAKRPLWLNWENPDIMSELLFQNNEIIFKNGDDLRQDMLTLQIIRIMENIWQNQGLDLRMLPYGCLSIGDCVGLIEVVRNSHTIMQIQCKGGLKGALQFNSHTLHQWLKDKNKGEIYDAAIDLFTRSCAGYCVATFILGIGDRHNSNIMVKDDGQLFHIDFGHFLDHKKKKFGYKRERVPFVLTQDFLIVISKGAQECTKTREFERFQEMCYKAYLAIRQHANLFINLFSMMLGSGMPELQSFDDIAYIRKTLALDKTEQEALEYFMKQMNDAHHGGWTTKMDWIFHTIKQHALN
human Phosphodiesterase 4A1 (PDE4A1), PDE4A (gene 5141), sequence (P27815 whole entry, looked up): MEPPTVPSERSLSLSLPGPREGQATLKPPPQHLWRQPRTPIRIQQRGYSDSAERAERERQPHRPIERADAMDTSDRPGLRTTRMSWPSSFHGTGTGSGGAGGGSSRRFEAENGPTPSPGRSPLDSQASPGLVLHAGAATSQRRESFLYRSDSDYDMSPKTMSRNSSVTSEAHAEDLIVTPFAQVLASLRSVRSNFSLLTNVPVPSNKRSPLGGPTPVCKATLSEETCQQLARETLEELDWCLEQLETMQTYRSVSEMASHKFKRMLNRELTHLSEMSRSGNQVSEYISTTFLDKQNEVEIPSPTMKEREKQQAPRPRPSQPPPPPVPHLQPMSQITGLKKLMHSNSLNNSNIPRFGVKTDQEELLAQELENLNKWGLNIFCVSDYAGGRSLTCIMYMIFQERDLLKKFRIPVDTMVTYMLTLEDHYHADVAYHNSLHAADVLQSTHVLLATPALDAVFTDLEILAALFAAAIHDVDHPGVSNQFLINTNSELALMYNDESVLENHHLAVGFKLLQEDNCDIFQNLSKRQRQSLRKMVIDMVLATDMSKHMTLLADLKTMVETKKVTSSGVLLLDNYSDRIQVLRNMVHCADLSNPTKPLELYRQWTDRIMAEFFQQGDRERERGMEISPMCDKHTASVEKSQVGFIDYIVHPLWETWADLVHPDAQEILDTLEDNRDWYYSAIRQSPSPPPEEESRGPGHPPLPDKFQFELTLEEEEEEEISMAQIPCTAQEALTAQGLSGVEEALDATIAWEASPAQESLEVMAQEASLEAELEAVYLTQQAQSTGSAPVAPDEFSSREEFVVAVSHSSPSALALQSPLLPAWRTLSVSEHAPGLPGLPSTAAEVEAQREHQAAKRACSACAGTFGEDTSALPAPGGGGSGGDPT
human Matrix Metalloproteinase-9 (MMP9), MMP9 (gene 4318), sequence (P14780 whole entry, looked up): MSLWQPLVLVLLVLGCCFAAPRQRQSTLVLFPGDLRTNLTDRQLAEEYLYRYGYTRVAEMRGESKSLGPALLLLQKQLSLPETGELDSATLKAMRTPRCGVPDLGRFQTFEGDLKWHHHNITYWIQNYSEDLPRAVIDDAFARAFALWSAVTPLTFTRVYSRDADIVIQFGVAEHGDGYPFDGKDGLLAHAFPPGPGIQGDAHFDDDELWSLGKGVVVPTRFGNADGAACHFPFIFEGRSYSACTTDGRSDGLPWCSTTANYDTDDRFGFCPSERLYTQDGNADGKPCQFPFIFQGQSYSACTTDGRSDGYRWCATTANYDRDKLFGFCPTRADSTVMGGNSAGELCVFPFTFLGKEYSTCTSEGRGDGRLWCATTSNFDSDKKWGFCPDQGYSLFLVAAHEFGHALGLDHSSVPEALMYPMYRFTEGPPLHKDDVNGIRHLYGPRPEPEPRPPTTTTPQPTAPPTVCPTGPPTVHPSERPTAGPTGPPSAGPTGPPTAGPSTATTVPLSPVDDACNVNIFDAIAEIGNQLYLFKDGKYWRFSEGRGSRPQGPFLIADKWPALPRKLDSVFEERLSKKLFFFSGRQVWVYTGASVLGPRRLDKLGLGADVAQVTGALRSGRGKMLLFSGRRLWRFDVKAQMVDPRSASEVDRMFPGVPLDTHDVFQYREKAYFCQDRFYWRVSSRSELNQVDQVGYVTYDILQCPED
human Protein Tyrosine Phosphatase Non-receptor Type 2 (PTPN2), PTPN2 (gene 5771), sequence (P17706 whole entry, looked up): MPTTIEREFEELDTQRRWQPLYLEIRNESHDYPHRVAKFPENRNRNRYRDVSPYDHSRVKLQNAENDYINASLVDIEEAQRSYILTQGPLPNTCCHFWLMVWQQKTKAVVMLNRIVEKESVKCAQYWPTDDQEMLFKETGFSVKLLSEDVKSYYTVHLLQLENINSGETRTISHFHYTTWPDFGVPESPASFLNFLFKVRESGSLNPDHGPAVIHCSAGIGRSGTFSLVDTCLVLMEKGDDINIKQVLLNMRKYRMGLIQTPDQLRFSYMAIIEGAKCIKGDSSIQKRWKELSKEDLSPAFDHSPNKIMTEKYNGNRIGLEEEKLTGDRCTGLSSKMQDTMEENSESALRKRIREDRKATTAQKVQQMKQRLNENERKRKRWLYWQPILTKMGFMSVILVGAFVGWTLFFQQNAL

For `O=C(O)c1cc(Oc2ccc(C(F)(F)F)cc2Cl)ccc1[N+](=O)[O-]`, the outcome [1] was “inactive”, the outcome [2] was “inactive” and the outcome [3] was “inactive”.
`CN(C)[C@@H]1C(=O)C(C(N)=O)=C(O)[C@@]2(O)C(=O)C3=C(O)c4c(O)cccc4[C@@](C)(O)[C@H]3[C@H](O)[C@@H]12` was tested, and the AC50 [4] was 9.28 µM (active), the outcome [4] was “inactive” and the AC50 [2] was 23.1 µM (active). The AC50 [5] was 6.97 µM (active), the outcome [6] was “inactive” and the AC50 [7] was 4.72 µM (active) and 4.22 µM (active) and 15.1 µM (active). For the same compound, the outcome [7] was “inactive”, the AC50 [8] was 23.1 µM (active) and the AC50 [9] was 17.4 µM (active). For the same compound, the AC50 [10] was 23.1 µM (active), the AC50 [11] was 10.9 µM (active) and 2.67 µM (active) and the AC50 [12] was 2.52 µM (active) and 1.53 µM (active) and 2.46 µM (active). The AC50 [13] was 3.91 µM (active) and 18.2 µM (active) and 1.8 µM (active), the AC50 [14] was 2.9 µM (active) and the AC50 [3] was 26.3 µM (active). For the same compound, the AC50 [15] was 20.1 µM (active) and the AC50 [16] was 12.1 µM (active).
For `Cc1cc(C2CC2)nc(Nc2ccccc2)n1`, the outcome [17] was “inactive” and the outcome [2] was “inactive”.
In the case of `CSc1nc(NC(C)C)nc(NC(C)C)n1`, the AC50 [2] is reported as 3.43 µM (active) and the AC50 [5] is reported as 5.79 µM (active).
With `C#CC(C)(C)NC(=O)c1cc(Cl)cc(Cl)c1` the outcome [17] was “inactive”, the outcome [12] was “inactive” and the outcome [15] was “inactive”.
`CCC(=O)Nc1ccc(Cl)c(Cl)c1` was tested, and the AC50 [2] was 25 µM (active) and the outcome [8] was “inactive”.
With `CCOP(=S)(OCC)OC(Cl)C(Cl)(Cl)Cl` (centres undefined) the outcome [17] was “inactive”, the outcome [10] was “inactive” and the outcome [16] was “inactive”.
For `COc1ccc(C(=CC(=O)N2CCOCC2)c2ccc(Cl)cc2)cc1OC`, the AC50 [2] was 0.0383 µM (active).
In the case of `CC1=NNC(=O)N(/N=C/c2cccnc2)C1`, the outcome [17] is reported as “inactive”.
In the case of `Cc1ccn2nc(S(=O)(=O)Nc3c(F)cccc3F)nc2n1`, the outcome [1] is reported as “inactive”, the outcome [7] is reported as “inactive” and the outcome [16] is reported as “inactive”.
With `COP(=O)(OC)SCn1c(=O)oc2cc(Cl)cnc21` the outcome [1] was “inactive”.
For `CCOP(=S)(OCC)Oc1ccc([N+](=O)[O-])cc1`, the outcome [2] was “inactive”.

— PubChem BioAssay (EPA / NIEHS)
